Bioassay records: PubChem, National Center for Advancing Translational Sciences (NCATS)
Rows were chosen to be rich in hits. Some 6.5% of all compounds tested hit in one or more screens of this group.
Vaccinia mCherry: inhibitors of vaccinia virus infection (mCherry reporter signal). Vaccinia virus mCherry reporter infection, fluorescence. hit rate 0.63% among 310,000. Potency, µM (titrated, usually from 36.5 µM), for inactives: at the top dose activity change, negative = inhibition, hits mostly inhibitors; calls by dose curve; tested in A549 cells; note: potency is the fitted concentration of half-maximal effect; nearly all actives have a fitted effect of over 35% in size
HCMV inh: blocks human cytomegalovirus replication; HFF cells, HCMV-luciferase reporter, 72 h; active compounds read low; activity change, negative = inhibition, % at 57.5 µM; hit rate 4.5% among 410,000; AID 1259415; in the data active = activity change below about -60%; inconclusive = no clear call, values can overlap the other calls; inactive = above about -39%
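Human foreskin fibroblasts infected with luciferase-reporter HCMV at MOI 1 PFU/cell, compounds at two doses. Luciferase measured 72 h post infection; normalized to buffer-only basal and Salinomycin (10uM) controls.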
Lassa entry inh: Lassa virus entry inhibition; Lassa virus pseudotype entry inhibition, cell reporter; Potency, µM (series often up to 37.9 µM), for the others: at the highest dose activity change, negative = inhibition, usual class: inhibitors; hit rate 1.2% among 300,000; calls by dose curve; tested in HEK293 cells; note: potency is the fitted concentration of half-maximal effect; nearly all actives have a fitted effect of over 50% in size
Marburg entry inh: inhibitors of Marburg virus binding or cell entry | Marburg virus pseudotyped entry inhibition, cell reporter | Potency, µM (doses to about 37.8 µM), for the others: top-dose activity change, negative = inhibition, hits mostly inhibitors | hit rate 1.8% among 300,000; calls by dose curve; tested in HEK293 cells; note: potency is the fitted concentration of half-maximal effect
FMDV inh: blocks foot and mouth disease virus. FMDV antiviral cell-based qHTS. Potency, µM (highest dose often 57.9 µM), inactives show at the highest dose activity change, negative = inhibition, hits mostly inhibitors. hit rate 1.2% among 410,000; calls by dose curve; tested in HEK293T cells; note: read-out not given here; potency is the fitted concentration of half-maximal effect; nearly all actives have a fitted effect of over 45% in size
Vaccinia Venus: inhibitors of vaccinia virus (Venus reporter); Vaccinia virus Venus reporter expression, fluorescence; Potency, µM (top dose mostly 36.5 µM), inactives show top-dose activity change, negative = inhibition, usual class: inhibitors; hit rate 0.46% among 330,000; calls by dose curve; tested in A549 cells; note: potency is the fitted concentration of half-maximal effect; nearly all actives have a fitted effect of over 30% in size
* hit, by the source's call; i = inactive; ? = inconclusive; . = no result given; [ ] = dose if it differs, or a comment. % is set by controls: 0 for no effect and ±100 for the full control effect.

SMILES	Vaccinia mCherry	HCMV inh	Lassa entry inh	Marburg entry inh	FMDV inh	Vaccinia Venus
C[C@H]1O[C@@H](OC2CC[C@]3(C=O)[C@H]4CC[C@]5(C)[C@@H](C6=CC(=O)OC6)CC[C@]5(O)[C@@H]4CC[C@]3(O)C2)CC2OC(C)(C)OC21 (stereo partly specified)	?	-97*	.	.	?	0.28µM*
O=C(NCC1CC1)c1cnc(N2CCN(Cc3cccc(F)c3)C2=O)s1	.	-99*	.	.	.	.
C=CCn1c2ccccc2c2nnc(SCCCn3c(=O)[nH]c4ccccc43)nc21	.	51	?	?	?	10µM*
CC(C)c1ccc(/C=N/NC(=O)c2ccccn2)cc1	i	69	?	5µM*	13µM*	-19%
CC(O)CNCCOc1ccccc1OCc1ccccc1 (stereo unspecified)	-9%	-32	7%	?	-14%	-17%
CC1CC(NC2=NCCS2)CC(C)(C)C1 (stereo unspecified)	i	-66*	-9%	?	-23%	-24%
O=CC(=O)c1ccc(F)cc1	-15%	.	.	.	.	-7%
CCOc1cc(S(=O)(=O)N(CC)CC)ccc1F	.	23	-1%	3%	18%	.
Cc1ccc(C)c(OCc2cc(C(=O)NC3CCN(Cc4ccccc4)CC3)no2)c1	.	-85*	.	.	?	.
CN(Cc1c(F)cccc1Cl)C(=O)c1cccc(S(=O)(=O)N2CCN(Cc3ccccc3)CC2)c1	.	1	.	.	-23%	.
COc1ccc(Nc2nnc(-c3ccc(C)c(S(=O)(=O)NCc4nc5ccccc5[nH]4)c3)c3ccccc23)cc1	?	-95*	-25%[46.1 µM]	?	42%	?
Cc1cc(C(=O)OCC(N)=O)c(C)n1-c1ccccc1	i	70	2%	-2%	21%	-12%
Clc1cc(Br)ccc1OCCOCCN1CCCC1	.	9	.	.	-10%	.
CNCCC(Oc1ccccc1C)c1ccccc1 (stereo unspecified)	.	.	?	14µM*	.	.
CN(C)CCOc1nc(-c2ccccc2)nc2c1oc1ccccc12	.	-77*	?	?	0%	1%
NC(N)=N/N=C/c1ccccc1Cl	?	-14	.	.	-19%	-14%
C#CC[N+](C)(C)CCCCCCCCCC	16µM*	-98*	-29%	-17%	0%	14µM*
CCN(CC)S(=O)(=O)c1ccc(N/N=C/c2ccc(O)cc2O)nc1	4µM*	-101*	2.3µM*	3.3µM*	-29%	?
COCCNC(=O)c1cccc(Nc2nc3ccccc3n3nnnc23)c1	-19%	0	-6%[46.1 µM]	.	-12%	-17%
CC(Nc1nc(-c2ccc(F)cc2)cs1)c1nc2cc(Cl)c(N3CCCCC3)cc2n1CCOCCO (stereo unspecified)	?	-18	.	.	?	?
CCOc1ccccc1/C=N/Nc1ccnc(=O)[nH]1	-7%	-99*	?	?	22%	-21%
CCCCCCCCCCCCCCCC(=O)O[C@H](CC(=O)O)C[N+](C)(C)C	.	.	.	-27%	-19%	.
O=C(CSc1ccccc1C(=O)NCc1ccccc1)NC12CC3CC(CC(C3)C1)C2	?	-32	10µM*	?	?	?
O=C(/C=C/c1ccnc2ccccc12)c1cccs1	i	-38	?	3.2µM*	-70%	-20%
CCOCCCNC(=O)Cn1ncc2c([nH]c3ccccc32)c1=O	-1%	10	-17%[46.1 µM]	.	-14%	3%
SMILES	Vaccinia mCherry	HCMV inh	Lassa entry inh	Marburg entry inh	FMDV inh	Vaccinia Venus
COc1cccc(C2(CC(=O)N3CCN(c4nonc4C)CC3)CC(=O)N(C3CCCC3)C2=O)c1 (stereo unspecified)	-3%	.	.	.	32%	-15%
CCc1ccccc1NC(=O)CCNS(=O)(=O)c1ccc2c(c1)CCCC(=O)N2	-8%	-5	18%[46.1 µM]	.	0%	-2%
O=S(=O)(c1cccc(-c2csc(-c3cccnc3)n2)c1)N1CCCCC1	.	-69*	-26%	-14%	-26%	.
Cc1nc(Nc2cnc(/C=C/c3cc(C(=O)Nc4cccc(C(F)(F)F)c4)ccc3C)cn2)cc(N2CCNCC2)n1	?	.	.	.	-36%	10µM*
CC(C)=CCC/C(C)=C/CNC(=O)CC1C[C@H](C(=O)N2CCOCC2)[C@@]2(C)c3[nH]c4ccccc4c3CCN2C1=O (stereo partly specified)	?	1	.	.	?	?
C/C(=C\c1ccc(N(C)C)cc1)[N+](=O)[O-]	.	-102*	?	5.2µM*	14µM*	.
O=C(COC(=O)c1cc(S(=O)(=O)N2CCCCC2)ccc1N1CCOCC1)c1ccc(Cl)cc1	i	9	?	?	12%	-11%
CCCC(=O)NC1CCc2cc(OC)c(OC)c(OC)c2-c2ccc(OC)c(=O)cc21 (stereo unspecified)	?	-91*	?	?	-6%	?
CC(C)C(=O)N1CCC(c2nc(-c3ccc(S(=O)(=O)N4CCCC4)cc3)no2)CC1	-16%	-73*	?	-25%	3%	-8%
